# Sampled rows, rich in hits. Any-hit rate of the full collection: about 5.2%.
# Vif inh – blocks HIV Vif function | AID 602346 | inhibition, % at 7.49 µM | HEK293T cells, Vif self-association by quenched fluorescence, imaging, 24 h | actives 0.35% (n = 340,000); in the data active = inhibition above about 50%, passing the limit was not always enough; inconclusive = no clear call, values can overlap the other calls; inactive = below about 31%
# SMARCA2 activ – increases SMARCA2 function in MMTV reporter cells | activation, % at 9.1 µM | actives 1% (n = 370,000) | MG213 cells, MMTV-luciferase reporter, dexamethasone, overnight; in the data active = activation above about 7.8%
# SKN-1 block – inhibitors of C. elegans SKN-1; C. elegans VP596 Pgst-4::GFP/RFP ratio, acrylamide-induced, 24 h; inhibition, % at 21.8 µM; actives 0.49% (n = 360,000);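 active = interference check ratio from 0.5 to 1.5 plus GFP to RFP signal ratio inhibition reaching or exceeding a fixed threshold, cut at about 30% in these data, passing the limit was not always enough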
# esBAF inh – inhibitors of esBAF chromatin remodeling in mouse ES cells. AID 602393. reporter increase, % at 12.5 µM. actives 2% (n = 350,000). Bmi1-luciferase knock-in reporter, 24 h; 100% = twice the neutral-well signal; in the data active = activation above about 40%; inconclusive = no clear call, values can overlap the other calls;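 also: a rise in the Bmi1 reporter signal indicates esBAF inhibition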
# NadD block – NadD (S. aureus) enzyme inhibition; purified NadD enzyme, colorimetric absorbance read-out; actives 0.78% (n = 360,000); AID 602399; inhibition, % at 20 µM; in the data active = inhibition above about 26%
# NR3A LBD binder – modulates the human NR3A ligand-binding domain. NR3A LBD differential scanning fluorimetry, Tm shift; 0% = protein alone, 100% = glycine-bound protein. Tm shift relative to glycine control, % at 25 µM. actives 2.5% (n = 340,000);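 active = melting temperature shift of at least 10% of the positive control shift, at one fixed dose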
# Hits are given with their value; i = inactive; ? = inconclusive; nt = no result shown.
SMILES,Vif inh,SMARCA2 activ,SKN-1 block,esBAF inh,NadD block,NR3A LBD binder
Cc1ccc(S(=O)(=O)Nc2ccc3nc(C)oc3c2)cc1,i,i,i,nt,i,11
COc1ccccc1C(=O)OCc1cc(=O)n2ccsc2n1,i,i,i,nt,i,i
COc1ccccc1-c1nc(NC(C)=O)n[nH]1,nt,i,nt,nt,nt,i
CCCC(=O)N1N=C(c2ccccc2)CC1c1cn(C)c2ccccc12 (centres undefined),i,i,i,i,i,15
CCN(CC)CCNC(=S)Nc1ccc2nc(N3CCN(C)CC3)cc(C)c2c1,i,i,i,i,i,i
CC(C)(C)OC(=O)NCC12C=CC(O1)C1C(=O)N(Cc3ccccc3)C(=O)C12 (centres undefined),i,i,37,i,i,i
S=C(N/N=C/c1ccc(Cl)c(Cl)c1)Nc1ccccc1Cl,i,i,i,nt,i,38
CC(C)=CCc1c(-c2ccc(O)cc2O)oc2c3c(cc(O)c2c1=O)OC(C)(C)C=C3,nt,nt,nt,nt,nt,27
N/C(=N\OC(=O)c1ccc(Cl)cc1Cl)c1ccccc1,i,i,56,i,i,i
O=C(Cc1ccc(F)cc1)N(c1ccc(F)cc1)C1C=CS(=O)(=O)C1 (centres undefined),i,i,i,i,i,i
CC(C)NC(=O)N1[C@H](CO)[C@@H]2c3ccccc3N(C(=O)c3ccc(F)cc3)C[C@@H]21,nt,nt,nt,i,nt,nt
CC(=O)N1CCN(c2ccc(NCc3ccccc3)cc2)CC1,i,i,38,nt,i,i
CC(=O)Nc1sc2c(c1C#N)CCC(C)C2 (centres undefined),i,i,i,i,i,i
CC(C)(C)c1ccc(/C=N/NC(=O)C2CCCC2)cc1,i,i,i,55.5,i,i
CCOC(=O)c1sc(NC(=O)c2ccccc2)cc1C,i,i,i,57,i,i
Cc1ccc(S(=O)(=O)N[C@@H]2C=C[C@@H](CC(=O)NC3CCCCC3)O[C@H]2CO)cc1,nt,nt,nt,i,nt,nt
O=C(Oc1cccc2ccccc12)c1cc(Cl)nc2ccccc12,i,i,i,nt,i,14
CCC1(C)Cc2c(C#N)c(SC)nc(N3CCOCC3)c2CO1 (centres undefined),53,i,i,i,i,i
O=[N+]([O-])c1ccc(N2CCN(S(=O)(=O)c3ccc(Cl)cc3)CC2)cc1NCC1CCCO1 (centres undefined),57.4,i,i,i,i,i
CO[C@H]1CN(C)C(=O)c2cc(NC(=O)C3CC3)ccc2OC[C@H](C)N(C(=O)CN2CCOCC2)C[C@H]1C,nt,nt,nt,i,nt,nt
NCCCC[C@@H]1NC(=O)[C@H](CCC(=O)O)NC(=O)c2cc([N+](=O)[O-])cc(I)c2SC[C@@H](C(=O)NCC(N)=O)NC1=O,i,i,i,i,i,i
COc1ccc(-c2nnc(-c3cc4c(ccc5ccccc54)oc3=O)o2)cc1,i,i,i,i,i,i
CN1c2ccc(-c3ccc(F)cc3)cc2[C@@H]2[C@@H](CCN2C(=O)C2CCOCC2)[C@H]1CO,nt,nt,nt,i,nt,nt
CC(C)NC(=O)N(C)C[C@H]1OCCCC[C@@H](C)Oc2ccc(NS(=O)(=O)c3cn(C)cn3)cc2C(=O)N([C@H](C)CO)C[C@H]1C,nt,nt,nt,i,nt,nt
CN(C)c1ccc(C(CNC(=O)c2ccccc2Br)c2c[nH]c3ccccc23)cc1 (centres undefined),i,i,i,i,i,i
SMILES,Vif inh,SMARCA2 activ,SKN-1 block,esBAF inh,NadD block,NR3A LBD binder
O=C(N=Nc1c(O)[nH]c2ccccc12)c1cc(-c2cccs2)[nH]n1,i,i,i,nt,i,22
CC(C)C#Cc1cnc2c(c1)C(=O)N([C@@H](C)CO)C[C@@H](C)[C@H](CN(C)S(=O)(=O)c1cn(C)cn1)O2,nt,nt,nt,i,nt,nt
C[C@H](CO)N1C[C@H](C)[C@H](CN(C)S(=O)(=O)c2ccc(F)cc2)Oc2c(NS(=O)(=O)c3cn(C)cn3)cccc2C1=O,nt,nt,nt,i,nt,nt
Cc1cccc(-n2ncc3c(NCc4ccccc4)ncnc32)c1,i,i,i,i,i,i
C[C@H]1CN([C@@H](C)CO)C(=O)c2cc(-c3ccccc3)cnc2O[C@@H]1CN(C)C(=O)Cc1ccccc1,nt,nt,nt,i,nt,nt
CC(C)c1ccc(/C=N/NC(=O)C2CCCC2)cc1,i,i,i,nt,i,i
Cc1noc(C)c1NC(=O)N(C)C[C@@H]1OCCCC[C@@H](C)Oc2ccc(NC(=O)NC3CCCCC3)cc2C(=O)N([C@H](C)CO)C[C@@H]1C,nt,nt,nt,i,nt,nt
COC(=O)C1=C(C)NC(C)=C(C(=O)OC)C1c1ccc(OC(=O)c2ccco2)cc1,i,i,35,i,i,i
CNC[C@@H]1Oc2ccc(NS(=O)(=O)c3ccc(Cl)cc3)cc2CC(=O)N([C@@H](C)CO)C[C@@H]1C,nt,nt,nt,i,nt,nt
CC(C)CC(C(=O)NCc1ccccn1)N1C(=O)c2ccccc2C1=O (centres undefined),i,i,41.8,i,i,i
Clc1ccccc1OCc1nc(-c2ccc(Br)o2)no1,i,i,i,54,i,i
O=C(c1cccc(S(=O)(=O)NCc2ccccc2)c1)N1CCN(Cc2ccccc2)CC1,i,i,i,i,i,15.1
Cn1c(-c2ccccc2)cc2c3no[n+]([O-])c3ccc21,61,i,i,i,i,i
CCC(CO)Nc1ccn2nc(-c3cccs3)cc2n1 (centres undefined),i,i,i,55.2,i,nt
CCOc1cc(/C=N/O)cc(Br)c1OCc1ccc(Cl)cc1,i,i,i,nt,i,12.8
COc1ccc(-n2nc3ccc(NS(C)(=O)=O)cc3n2)cc1Cl,i,i,i,nt,i,22
COc1ccc(/C=N/Nc2ncnc(Cl)c2N)cc1OC,i,i,i,i,i,i
O=C(CSc1nnc(Nc2ccccc2)s1)Nc1ccc(S(=O)(=O)N2CCOCC2)cc1,i,i,i,i,i,18
C[C@@H]1CCCCO[C@H](CN(C)Cc2ccncc2)[C@@H](C)CN([C@@H](C)CO)C(=O)c2cc(NC(=O)CCCN(C)C)ccc2O1,nt,nt,nt,i,nt,nt
CN1CCN(C(=O)C[C@@H]2C=C[C@@H](NC(=O)c3ccc4c(c3)OCO4)[C@@H](CO)O2)CC1,nt,nt,nt,i,nt,nt
O=C(NCc1ccccc1)c1cc2ccccc2oc1=O,i,i,i,i,i,i
CC(C)CC(=O)NC(=S)Nc1ccc(NC(=O)c2ccco2)cc1,i,i,i,i,i,19
CCOC(=O)/C=C/C(=O)OCC(=O)Nc1c(Cl)cccc1Cl,i,i,i,i,i,i
COc1ccccc1N(C(C)=O)c1nc(C)cc(C)c1C#N,i,i,i,i,i,19
Cc1cc(OCC(=O)N(C)Cc2ccccc2)ccc1Br,i,i,i,43,i,i
CO[C@@H]1CN(C)C(=O)c2ccc(NC(=O)c3ccccc3)cc2OC[C@H](C)N(C(=O)CN(C)C)C[C@@H]1C,nt,nt,nt,i,nt,nt
Cc1nc2cc(C(F)(F)F)ccc2n1CCNc1nc(-c2ccc(F)cc2)cs1,i,i,i,i,i,i
Cn1c2ccccc2c(=O)c2cc(C#Cc3ccc(N)cc3)ccc21,i,i,i,i,i,i

# Compound activity deposited in PubChem by several laboratories.
